An excerpt weighted towards active compounds, which were near 2.7% of everything screened.
ClpP mod – qHTS Assay for Activators of ClpP; ATP-dependent Clp protease proteolytic subunit (Bacillus subtilis (strain 168)), P80244; purified B. subtilis ClpP, FRET peptide cleavage, 20 min; Potency, µM (titrated, usually from 57.5 µM); 1.9% of 340,000 active; active = well fitted falling curve with a large enough effect; inconclusive = small, poorly fitted or top-dose-only effect; inactive = no such curve, though single readings can be large or run the other way; note: the source files actives as falling curves though it sought activators and does not explain the sign; nearly all actives have a fitted effect of over 65% in size
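Buffer: 100 mM Tris/HCl pH8, 100 mM KCl, 0.05% low protease BSA, 2.5% glycerol, 0.01% Tween-20. ClpP 10 microg/mL final; 20 min RT; delta FRET normalized to ADEP and DMSO controls.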
RXFP1 ag – qHTS Assay for Agonists of the Relaxin Receptor RXFP1; Relaxin receptor 1 (Homo sapiens), Q9HBX9; HEK293T-RXFP1 cAMP TR-FRET, 30 min; response scale: percent of porcine relaxin response, buffer zero; Potency, µM (highest dose often 57.5 µM), hits mostly activators; 0.3% of 370,000 active; active = well fitted activation curve with a large enough effect; inconclusive = small, poorly fitted or top-dose-only effect; note: nearly all actives have a fitted effect of over 60% in size
Target sequence (Q9HBX9 whole entry, looked up): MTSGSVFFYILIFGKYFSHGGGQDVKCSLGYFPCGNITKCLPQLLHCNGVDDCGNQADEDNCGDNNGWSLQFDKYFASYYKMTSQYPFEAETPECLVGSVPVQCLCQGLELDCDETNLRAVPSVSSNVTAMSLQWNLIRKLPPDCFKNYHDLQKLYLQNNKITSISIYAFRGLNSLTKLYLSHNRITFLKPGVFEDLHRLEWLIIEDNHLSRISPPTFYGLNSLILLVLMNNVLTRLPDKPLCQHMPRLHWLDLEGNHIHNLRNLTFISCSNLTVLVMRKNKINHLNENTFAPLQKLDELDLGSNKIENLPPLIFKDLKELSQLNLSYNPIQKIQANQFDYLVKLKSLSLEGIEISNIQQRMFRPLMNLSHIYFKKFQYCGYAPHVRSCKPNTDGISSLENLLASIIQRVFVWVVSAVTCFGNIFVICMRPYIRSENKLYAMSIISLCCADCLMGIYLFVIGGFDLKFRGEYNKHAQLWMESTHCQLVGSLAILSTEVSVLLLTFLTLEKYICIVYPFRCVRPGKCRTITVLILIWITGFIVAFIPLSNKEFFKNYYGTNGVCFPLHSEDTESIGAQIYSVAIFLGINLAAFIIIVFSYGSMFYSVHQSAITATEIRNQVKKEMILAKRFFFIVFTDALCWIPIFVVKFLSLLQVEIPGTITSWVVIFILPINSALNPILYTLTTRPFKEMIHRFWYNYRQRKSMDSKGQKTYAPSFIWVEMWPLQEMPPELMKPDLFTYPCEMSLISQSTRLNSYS
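HEK293 cells stably expressing RXFP1, treated 30 min at 37C with compounds plus PDE4 inhibitor Ro 20174; cAMP measured by HTRF TR-FRET. Normalized to buffer and 29 nM porcine relaxin; EC50 by Hill fit.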
RXFP1 antagonist – qHTS Assay for Antagonists of the Relaxin Receptor RXFP1. Relaxin receptor 1 (Homo sapiens), Q9HBX9. 0.59% of 350,000 active. activity change, negative = inhibition, % at 57.5 µM. AID 1259400, 2018. HEK293-RXFP1, relaxin-stimulated cAMP HTRF, 30 min; stronger effect = lower value;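 active = activity change of -60% or lower, but not beyond a set lower limit; inconclusive = change between -60% and -40%, or beyond the set limit; inactive = change above -40%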
gsp ag – qHTS for Agonist of gsp, the Etiologic Mutation Responsible for Fibrous Dysplasia/McCune-Albright Syndrome: qHTS. gsp mutant cells, cAMP HTRF, 30 min. Potency, µM (top dose mostly 76.9 µM), usual class: activators. 0.13% of 340,000 active. AID 624287, 2012; active = well fitted activation curve with a large enough effect; inconclusive = small, poorly fitted or top-dose-only effect, or another doubt; inactive = no such curve, though single readings can be large or run the other way; cell line not stated here;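 note: phosphodiesterase inhibitor Ro 20-1724 added with compounds to block cAMP breakdown; nearly all actives have a fitted effect of over 60% in size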
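Cells stably selected in G418 were plated at 2000/well, grown 16-24 hr, then given compounds in DMSO with the PDE inhibitor […] (300 uM solution added) for 30 min at 37C; cAMP was read by HTRF.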
gsp antag – qHTS for Antagonists of gsp, the Etiologic Mutation Responsible for Fibrous Dysplasia/McCune-Albright Syndrome: qHTS; gsp-mutant cells, cAMP HTRF, 30 min; Potency, µM (doses to about 76.9 µM), actives largely listed as inhibitors; 0.4% of 340,000 active; calls by dose curve; cell line not stated here;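 note: intracellular cAMP measured with PDE inhibitor Ro 20-1724 present during compound exposure; nearly all actives have a fitted effect of over 65% in size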
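G418-selected cells were plated in DMEM/10% FBS for 16-24 h at 37C, then treated with compounds plus the PDE inhibitor […] (300 uM solution added) for 30 min at 37C. Intracellular cAMP was measured by HTRF after 30 min lysis at room temperature.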
Akt phos inh – HTS Assay for Inhibitors of Akt Phophorylation: Primary Screen. activity change, % for hits at 50 µM. Neuro2A IGF-stimulated pAkt S473 HTRF, 20 min; stronger effect = lower value. 0.32% of 360,000 active; in the data active = activity change below about -80%; inconclusive = mostly about -51% to -80%
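Single-point screen (50 µM final compound) in Neuro2A cells stimulated 20 min with 6 nM IGF at 37 deg C. After lysis, Ser473-phosphorylated Akt read by HTRF (ex 330 nm, em 615/665 nm) as the 665/615 ratio.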
Numbers stand for hits; n = inactive; u = inconclusive; x = no result given; [ ] = another dose, or the depositor's remark.

SMILES	ClpP mod	RXFP1 ag	RXFP1 antagonist	gsp ag	gsp antag	Akt phos inh
Cc1ccc(CN(Cc2cc3cc4c(cc3[nH]c2=O)OCCO4)Cc2nnnn2Cc2ccco2)cc1	31.6µM	n	n	n	n	n
CCC(=O)OCc1cnc(C)c2oc(=O)c(C(=O)Nc3ccc(CC)cc3)cc12	n	n	n	x	x	x
Cc1ccc(C(=Cc2ccc([N+](=O)[O-])cc2)C(=O)O)cc1	n	x	n	n	x	n
COc1ccc2c(c1OC)C(=O)OC2c1ccc(O)cc1 (configuration not stated)	n	x	x	x	x	x
COc1ccc(N2CC(NC(=O)COc3ccccc3C)CC2=O)cc1OC (configuration not stated)	n	n	x	x	x	x
CCn1cc(S(=O)(=O)c2ccc(C)cc2C)c(=O)c2cc(F)c(N3CCCC3)cc21	31.6µM	n	n	x	x	x
c1csc(C2Nc3ccccc3-c3nc4ccccc4n32)c1 (configuration not stated)	n	n	n	n	n	n
C/C(=N\N=C1/SC(CC(=O)O)C(=O)N1c1ccccc1)c1ccc(C)cc1 (configuration not stated)	n	n	n	n	25.1µM	n
COc1ccccc1NC(=O)N(CCCN1CCOCC1)Cc1cc2cc3c(cc2[nH]c1=O)OCO3	20µM	n	n	u	n	n
O=C(CSCc1ccccc1Cl)N1CCN(c2ccccn2)CC1	32µM	n	n	n	n	n
Cc1ccccc1NC(=S)Nc1ccc2[nH]c(=O)[nH]c2c1	n	n	n	n	n	n
CN1CCN(CCOC2Cc3ccccc3Sc3ccc(Cl)cc32)CC1 (configuration not stated)	n	n	-70	n	n	n
Cc1noc(C)c1COC(=O)c1ccc(-c2nc3ccccc3s2)s1	20µM	n	n	n	n	n
C=CC[C@H](CC(=O)NCCO)C(=O)NC[C@@H](OC(=O)[C@@H](CC=C)CC(=O)OC(C)(C)C)c1ccccc1	n	x	x	n	n	n
Cc1cc(C)c(NC(=O)Cn2c(=O)n(CC(=O)NCCc3ccccc3)c(=O)c3ccccc32)c(C)c1	n	n	x	x	x	x
COc1ccc(OC)c(CN2C(=O)CCC2(C)c2nnnn2-c2c(C)cccc2C)c1 (configuration not stated)	n	x	x	x	x	n
CCN(CC)Cc1c(O)ccc2c(=O)c(Oc3ccccc3OC)coc12	18µM	n	n	n	n	n
CCOc1cc(-c2ccc(OC(=O)c3ccccc3F)cc2)cc(=O)c2c(C)oc(C)c12	n	n	-97	x	x	x
COC(=O)c1ccccc1S(=O)(=O)Oc1ccc(-c2ccc(C(=O)O)cc2)cc1	x	n	n	n[15.4 µM]	28.2µM	n
COc1ccc(-c2sc3ccc(-c4ccc5c(c4)OCO5)cc3c2-c2ccc(OC)nc2)cc1	n	x	x	u	n	n
C[C@]12CCC(=O)C=C1CC[C@H]1[C@@H]3CC[C@](O)(C(=O)CO)[C@@]3(C)C[C@H](O)[C@@]12F	x	x	n	x	x	x
CCCCC(=O)Nc1cccc(NC(=O)CC)c1	n	n	n	n	n	n
O=C(Nc1nncs1)c1ccc(Br)c(S(=O)(=O)N2CCCC2)c1	32µM	n	n	n	u	n
COC(=O)c1ccccc1NC(=O)NCC1CCCO1 (configuration not stated)	25µM	n	n	n	n	n
Cc1nc(SC2CCOC2=O)c2c(C)c(C)sc2n1 (configuration not stated)	n	u	n	20µM	n	n
CN1C(=O)S/C(=C/c2ccccc2OCc2ccc(C(=O)O)cc2)C1=O	x	n	n	n[15.4 µM]	32µM	n
CCOC(=O)c1ccc(C(=O)OCC)nc1	n	n	n	n	n	-106%
CNCC(=O)Nc1ccc(Cl)c(C(F)(F)F)c1	n	n	n	n	n	n
CCn1c2c(c(=O)n3ncc(C(=O)Nc4ccc(OC(F)(F)F)cc4)c13)CN(Cc1ccc(OC)cc1)CC2	u	n	n	x	x	x
CC1(C)Cc2nc3sc4c(N(CCO)CCO)ncnc4c3cc2CO1	14µM	n	n	n	n	n
